In PubChem BioAssay (NCATS):
Results filed as inconclusive are left out. Activity calls are given as the source filed them. Unless noted, calls follow the shape of the dose curve; as a rule, active = well fitted curve in the direction sought with a large enough effect; inconclusive = small, poorly fitted or top-dose-only effect, or another doubt; inactive = no such curve, though single readings can be large; an effect the other way counts as inactive or inconclusive.

Columns and labels:
[1] = target: Mitogen-activated protein kinase 10 (Mus musculus) (UniProt Q61831); experiment: JNK3 AlphaScreen Assay (AID 530; active = well fitted curve in either direction with a large enough effect, not every such curve was filed as active;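 also: kinase came from lysate of stimulated human HepG2 cells; signal reports phosphorylation of biotinylated GST-cJun 1-79 at Ser73 with 10 µM ATP; % is scaled to controls: 0 for no effect and ±100 for the full control effect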); settings: JNK3 lysate, c-Jun phosphorylation; series mostly up to 11.4 µM
Outline: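 HepG2 lysate (IL-1b/TNFa pre-activated) + biotin-GST-cJun 1-79 + anti-pSer73 cJun; cpd titration, 15 min RT; ATP 10 uM start; Tris pH 7.6, MgCl2, DTT, vanadate; beads in EDTA buffer; AlphaScreen.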

[2] = Cellular Toxicity (caspase-3) HepG2 (AID 654); settings: HepG2 caspase-3 activation, luminescence; series mostly up to 92.2 µM;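 also: cells exposed to compound for 16 hours before reading; 0% = DMSO alone and 100% = caspase signal from 100 µM tamoxifen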
Outline: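 Concentration-response AC50 values reflect caspase-3/7 induction in HepG2 cells after 16 hours of compound exposure, quantified by luminescence from liberated aminoluciferin and referenced to 100 uM tamoxifen as full stimulation.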

[3] = Cellular Toxicity (caspase-3) HUV-EC-C (AID 656); settings: HUV-EC-C cells, caspase-3 activation (apoptosis); series mostly up to 92.2 µM
Outline: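 Luminescent caspase-3/7 activation (aminoluciferin substrate cleavage) in HUV-EC-C cells after 16 hr compound exposure, 37°C. Signal normalized to DMSO basal and 100 uM tamoxifen as 100%; AC50 from concentration-response fitted with the Hill equation.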

[4] = Cellular Toxicity (caspase-3) SHSY5Y (AID 657); settings: SH-SY5Y caspase-3 activation; series mostly up to 91.7 µM
Outline: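 Luminescent caspase-3/7 readout (aminoluciferin release) in SH-SY5Y cells after 16 h compound exposure in complete medium. Activity scaled between DMSO basal and 10 uM staurosporine as 100%; concentration-response fitted to Hill equation for AC50.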

[5] = Cellular Toxicity (caspase-3) BJ (AID 658); settings: BJ fibroblasts, luminescence; Potency: caspase-3 activation; series mostly up to 91.7 µM
Outline: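 qHTS, BJ fibroblasts, 1000 cells/well; 5 hr preincubation, 16 hr compound, 37 °C; Caspase-Glo 3/7 reagent, 1 hr RT; luminescence. DMSO = 0%, 10 uM staurosporine = 100%. Hill-equation AC50.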

[6] = Cellular Toxicity (caspase-3) MRC-5 (AID 659); settings: MRC-5 cells, luminescence, normalized: DMSO 0%, 10 µM staurosporine 100%; series mostly up to 91.7 µM
Outline: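 MRC-5 fibroblasts, 1500/well; 16 h cpd, 37 °C; Caspase-Glo 3/7, 1 h RT; lumi read. Norm: DMSO = 0%, 10 uM staurosporine = 100%. Hill-fit AC50 from qHTS conc-response.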

[7] = Cellular Toxicity (caspase-3) Mesangial (AID 660); settings: mesangial cells, normalized: DMSO 0%, 100 µM tamoxifen 100%; series mostly up to 91.7 µM;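 also: combined caspase 3 and 7 activity read by Caspase-Glo luminescence; cells exposed to compound for 16 h before the caspase read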
Outline: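 AC50 values come from Hill-equation fits of caspase 3/7 activation, measured as Caspase-Glo luminescence in human glomerular mesangial cells exposed to compound for 16 h at 37 °C; 100% set by 100 uM tamoxifen.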

[8] = Cellular Toxicity (caspase-3) Hek293 (AID 664); settings: HEK293 caspase-3 activation, DMSO = 0%, 100 µM tamoxifen = 100%; at 92.2 µM (top of the series);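 also: cells exposed to compound for 16 h at 37 °C before readout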
Outline: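 Apoptosis readout: Caspase-Glo 3/7 signal in human HEK293 cells following 16-hour compound incubation. Responses scaled between DMSO baseline and 100 uM tamoxifen.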

[9] = Cellular Toxicity (caspase-3) N2a (AID 665); settings: N2a cells, luminescence, normalized: DMSO 0%, 10 µM staurosporine 100%; series mostly up to 92.2 µM;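 also: compound exposure lasted 16 h at 37 °C before readout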
Outline: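 Concentration-response qHTS: compound-induced caspase-3/7 luminescence in N2a cells (16 h, 37 °C), relative to DMSO and 10 uM staurosporine controls; AC50 obtained using the standard Hill equation.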

[10] = Cellular Toxicity (caspase-3) Renal Proximal Tubule (AID 667); settings: renal proximal tubule cells, primary cells freshly taken from rat; Potency: caspase-3 activation; series mostly up to 91.7 µM;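 also: cells exposed to compound for 16 hours at 37 °C before detection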
Outline: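 Luminescent caspase 3/7 signal from peptide-aminoluciferin cleavage measures apoptosis in freshly isolated rat kidney proximal tubule cells after 16 h compound exposure. Concentration-response data are normalized to DMSO and 10 uM staurosporine, and AC50 values come from Hill equation fits.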

[11] = target: Peroxisome proliferator-activated receptor alpha (Homo sapiens) (UniProt Q07869); experiment: qHTS assay for small molecule agonists of the peroxisome proliferator-activated receptor alpha (PPARalpha) signaling pathway (AID 651778); settings: PathHunter PPARalpha complementation, chemiluminescence, 6 h; max response: active compounds read high; also: % of control where 0% means no effect
Outline: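 Enzyme-fragment complementation assay in which ligand-bound PPARalpha translocates and forms an active enzyme that generates chemiluminescence. Cells were plated overnight, exposed to compound for 6 hr at 37 C, and then given detection reagent for 60 min at room temperature.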

[12] = qHTS assay for small molecule agonists of the antioxidant response element (ARE) signaling pathway measured by Nrf2-dependant transcriptional activity - cell viability counter screen (AID 720653; active = well fitted curve in the direction sought with a large enough effect in the repeat runs; an effect the other way counts as inactive or inconclusive; also: % is scaled to controls: 0 for no effect and ±100 for the full control effect); settings: ARE-bla HepG2 viability, CellTiter-Glo ATP luminescence, 16 h; max response: active compounds read low
Outline: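 ARE-bla HepG2 cells treated with compounds for 16 h at 37C; this counter screen measures viability as intracellular ATP by CellTiter-Glo luminescence after 30 min at room temperature.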

[13] = qHTS assay for cell viability of the p53RE-bla HCT-116 cell line (AID 743292); settings: p53RE-bla HCT-116 viability, ATP luminescence, 16 h; series mostly up to 95 µM; also: % is scaled to controls: 0 for no effect and ±100 for the full control effect; nearly all actives have a fitted effect of over 55% in size
Outline: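 CellSensor p53RE-bla HCT-116 cells (4,000/well) pre-incubated 5 h at 37 C, then exposed to compounds in DMSO for 16 h at 37 C. Viability read as ATP content by CellTiter-Glo luminescence after 30 min at room temperature.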

Chain of Peroxisome proliferator-activated receptor alpha (Homo sapiens) (Q07869 whole entry, looked up, the tested form may be a part): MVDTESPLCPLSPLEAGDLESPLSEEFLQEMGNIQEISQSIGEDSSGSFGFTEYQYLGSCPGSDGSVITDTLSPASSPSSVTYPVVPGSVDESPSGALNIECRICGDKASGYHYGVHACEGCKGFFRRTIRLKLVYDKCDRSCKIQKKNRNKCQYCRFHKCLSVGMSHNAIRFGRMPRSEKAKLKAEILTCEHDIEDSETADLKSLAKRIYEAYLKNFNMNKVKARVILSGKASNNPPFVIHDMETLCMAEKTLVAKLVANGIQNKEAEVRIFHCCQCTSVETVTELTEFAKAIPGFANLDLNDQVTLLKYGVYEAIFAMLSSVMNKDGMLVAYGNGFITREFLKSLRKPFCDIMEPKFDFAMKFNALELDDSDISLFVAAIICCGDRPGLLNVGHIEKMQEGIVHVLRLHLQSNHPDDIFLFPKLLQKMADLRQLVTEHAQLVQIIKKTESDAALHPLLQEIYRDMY

CCOc1ccc2nc(N)sc2c1
inactive: Potency [1] | Potency [2] | Potency [3] | Potency [4] | Potency [5] | outcome [6] | outcome [7] | caspase-3 activation [8] 2.81% | outcome [9] | Potency [10] | max response [11] -0.23% | max response [12] -3.62% | Potency [13]

Nc1ccc(N=Nc2ccccc2)c(N)c1
inactive: Potency [2] | Potency [3] | Potency [4] | Potency [5] | outcome [6] | outcome [7] | caspase-3 activation [8] -11.8% | outcome [9] | Potency [10] | max response [11] -3.41% | max response [12] -16.9% | Potency [13]

CCN(CC)c1ccc2c(C)cc(=O)oc2c1
inactive: Potency [2] | Potency [3] | Potency [4] | Potency [5] | outcome [6] | outcome [7] | caspase-3 activation [8] 0.453% | outcome [9] | Potency [10] | max response [11] -3.98% | max response [12] -2.1% | Potency [13]

O=[N+]([O-])c1cc(Cl)c(Cl)c(Cl)c1Cl
inactive: Potency [1] | Potency [2] | Potency [3] | Potency [4] | Potency [5] | outcome [6] | outcome [7] | caspase-3 activation [8] 2.6% | outcome [9] | Potency [10] | max response [11] -1.46% | max response [12] -4.59% | Potency [13]

Nc1ccccc1O
inactive: Potency [1] | Potency [2] | Potency [3] | Potency [4] | Potency [5] | outcome [6] | outcome [7] | caspase-3 activation [8] 4.27% | outcome [9] | Potency [10] | max response [11] -1.39% | max response [12] -24.7% | Potency [13]

Oc1ccc2c(c1)OCO2
inactive: Potency [1] | Potency [2] | Potency [3] | Potency [4] | Potency [5] | outcome [6] | outcome [7] | caspase-3 activation [8] -2.85% | outcome [9] | Potency [10] | max response [11] -2.87% | max response [12] 5% | Potency [13]

Cc1cccnc1
inactive: Potency [1] | Potency [2] | Potency [3] | Potency [4] | Potency [5] | outcome [6] | outcome [7] | caspase-3 activation [8] -1.09% | outcome [9] | Potency [10] | max response [11] -1.1% | max response [12] -3.56% | Potency [13]

c1ccc(CSCc2ccccc2)cc1
inactive: Potency [2] | Potency [3] | Potency [4] | Potency [5] | outcome [6] | outcome [7] | caspase-3 activation [8] 0.61% | outcome [9] | Potency [10] | max response [11] -0.51% | max response [12] -4.18% | Potency [13]

C=C(C#N)C(=O)OCC
inactive: Potency [1] | Potency [2] | Potency [3] | Potency [4] | Potency [5] | outcome [6] | outcome [7] | caspase-3 activation [8] -3.19% | outcome [9] | Potency [10] | max response [11] -1.15% | max response [12] -14.3% | Potency [13]

CC(/C=C/C=C(C)/C=C/C(=O)O)=C\C=C\C=C(C)\C=C\C=C(C)\C=C\C(=O)O
inactive: Potency [1] | Potency [2] | Potency [3] | Potency [4] | Potency [5] | outcome [6] | outcome [7] | caspase-3 activation [8] -7.2% | outcome [9] | Potency [10] | max response [11] -2.62% | max response [12] -1.24% | Potency [13]
